# High-throughput results deposited in PubChem by National Center for Advancing Translational Sciences (NCATS).
# An excerpt weighted towards active compounds, which were near 0.9% of everything screened.
# KAT2A inh: GCN5L2 (KAT2A) acetyltransferase inhibition; Q92830; GCN5L2 HAT assay, ThioGlo1 CoA-SH fluorescence; Potency, µM (top dose mostly 58.9 µM), for inactives: at the top dose activity change, negative = inhibition, hits mostly inhibitors; 390,000 tested, 0.21% active; AID 504327
#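 Compounds, pin-transferred from DMSO stocks, meet 20nM GCN5L2 for 15 min before the reaction begins with H3(1-25) peptide (75uM) and acetyl-CoA (70uM). Thiol-reactive ThioGlo1 reports CoA release over 20 min at room temperature.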
# TDP1 inh: TDP1 (human) enzyme inhibition; Q9NUW8; recombinant TDP1, AlphaScreen DNA substrate cleavage; Potency, µM (doses to about 130 µM), inactives show top-dose activity change, negative = inhibition, most hits filed as inhibitors; 350,000 tested, 0.28% active; AID 485290; note: nearly all actives have a fitted effect of over 40% in size
#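 Enzyme-compound mixtures sat 15 min at room temperature, followed by a 5 min reaction with 15 nM final substrate and 10 min with AlphaScreen beads. Recombinant human Tdp1 was used at 1 nM final.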
# Lamin A splicing: modulators of lamin A splicing | HeLa LMNA splicing GFP/RFP minigene ratio, 48 h | 200,000 tested, 0.01% active | AID 1487 | Potency, µM (titrated, usually from 46.1 µM), inactives show at the top dose ratio change, negative = inhibition, actives largely listed as inhibitors; active = well fitted inhibition curve with a large enough effect in the signal ratio, with a control signal flat, not every such curve was filed as active; inconclusive = small, poorly fitted or top-dose-only effect, or effect the other way, or a change in a side signal; the % refers to the signal ratio
#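 S3 HeLa stable clones carrying a lamin A-EGFP splicing minigene plus DsRed2 were seeded at 600 cells/well in Opti-MEM with 2% FBS, pin-dosed and incubated 48 h at 37°C. Acumen cytometry (488 nm) gave the GFP/RFP total-intensity ratio.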
# RECQ1 helicase: inhibitors of human RECQ1 DNA helicase; P46063; RECQ1 DNA unwinding, red fluorescence kinetic read; Potency, µM (highest dose often 57.3 µM), for the others: at the highest dose activity, negative = inhibition, usual class: inhibitors; 240,000 tested, 0.54% active; AID 2549;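 note: plate controls were vehicle for no effect and no enzyme for full effect; nearly all actives have a fitted effect of over 30% in size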
#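 RECQ1T1 50 nM; forked duplex (20 bp + 30-nt ss tails) 200 nM, ATP 2 mM final; pH 8.0, 2 mM MgCl2, 2.5 ug/ml poly(dI-dC); 15 min compound preincubation; discontinuous kinetic read over 2 h at RT.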
# BLM helicase inh: blocks DNA unwinding by human BLM helicase; P54132; recombinant BLM DNA unwinding, fluorescence dequenching; Potency, µM (highest dose often 56.1 µM), inactives show top-dose activity change, negative = inhibition, actives largely listed as inhibitors; 350,000 tested, 0.2% active;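 note: plate controls were vehicle for no effect and no enzyme for full effect; nearly all actives have a fitted effect of over 35% in size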
# APE1 inh-1: blocks human APE1 abasic DNA cleavage; Potency, µM (highest dose often 65.8 µM), inactives show at the highest dose activity change, negative = inhibition, usual class: inhibitors; recombinant APE1, TAMRA/BHQ-2 abasic DNA cleavage fluorescence; P27695; 350,000 tested, 0.35% active;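 note: plate controls were vehicle for no effect and reference inhibitor for full effect; nearly all actives have a fitted effect of over 55% in size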
# Target sequence (P27695 whole entry, looked up): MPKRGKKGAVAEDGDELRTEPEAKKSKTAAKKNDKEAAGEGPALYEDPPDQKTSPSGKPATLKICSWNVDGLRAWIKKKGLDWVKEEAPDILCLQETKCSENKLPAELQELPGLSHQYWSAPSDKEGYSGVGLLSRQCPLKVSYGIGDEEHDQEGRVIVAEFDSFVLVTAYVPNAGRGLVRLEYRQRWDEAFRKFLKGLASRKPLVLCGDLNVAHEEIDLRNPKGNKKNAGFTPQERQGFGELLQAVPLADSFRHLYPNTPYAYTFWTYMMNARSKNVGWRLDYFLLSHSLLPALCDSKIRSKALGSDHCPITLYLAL
#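 APE1 at 0.75 nM final was preincubated with compound 15 min at room temperature, then 50 nM double-stranded THF abasic-site substrate (5'-TAMRA/3'-BHQ-2) was added. Fluorescence (ex 525/em 598 nm) was read kinetically; third-minus-first read gave activity.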
# APE1 dye cs: DNA dye displacement counter-screen activity | DNA fluorescent dye displacement counterscreen, fluorescence | Potency, µM (top dose mostly 28.5 µM), for inactives: at the highest dose activity change, negative = inhibition, actives largely listed as inhibitors | 480 tested, 7% active | AID 2564 | shares compounds with APE1 inh-1;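 note: loss of thiazole orange fluorescence as the dye is displaced from duplex DNA; 0% = ThO with dsDNA and no compound and -100% = ThO without dsDNA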
# EndoIV counter: blocks E. coli endonuclease IV DNA cleavage; Potency, µM (doses to about 27.1 µM), without a hit: at the top dose activity change, negative = inhibition, usual class: inhibitors; 560 tested, 4% active; shares compounds with APE1 inh-1; E. coli Endo IV, fluorogenic AP-site DNA cleavage;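 note: plate controls were uninhibited enzyme wells for no effect and no enzyme buffer wells for full effect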
# APE1 inh-2: APE1 (human) endonuclease inhibition, confirmation; shares compounds with APE1 inh-1; purified APE1, fluorogenic abasic-site DNA cleavage; Potency, µM (doses to about 57.1 µM), inactives show at the highest dose activity change, negative = inhibition, actives largely listed as inhibitors; 750 tested, 44% active; AID 2572; note: nearly all actives have a fitted effect of over 30% in size
# APE1 FP: APE1 (human) DNA binding inhibition, fluorescence polarization | shares compounds with APE1 inh-1 | APE1 binding to TAMRA-labelled double-stranded DNA, fluorescence polarization displacement | Potency, µM (doses to about 28.5 µM), without a hit: at the top dose activity, negative = inhibition, most hits filed as inhibitors | 480 tested, 7% active | AID 2573
# * = called active by the depositor; i = inactive; ? = inconclusive; · = no result shown; ! = not active in a repeat; [ ] = dose if it differs, or a comment. Unless noted, calls come from the whole dose curve; as a rule, active = well fitted curve in the direction sought with a large enough effect; inconclusive = small, poorly fitted or top-dose-only effect, or another doubt; inactive = no such curve, though single readings can be large; an effect the other way counts as inactive or inconclusive. Unless noted, % is set by controls: 0 for no effect and ±100 for the full control effect; potency is the fitted concentration of half-maximal effect.
SMILES,KAT2A inh,TDP1 inh,Lamin A splicing,RECQ1 helicase,BLM helicase inh,APE1 inh-1,EndoIV counter,APE1 inh-2,others
CCOc1ccccc1-c1nnc2n1N=C(c1cc(OC)ccc1OC)CS2,·,12.7%,·,4.5%,1.8%,-4.8%,·,·,
O=c1c(-c2c(O)cc(O)c3c(=O)cc(-c4ccc(O)cc4)oc23)c(-c2ccc(O)cc2)oc2cc(O)cc(O)c12,-21.6%,·,·,12.6µM*,12.6µM*,0.794µM*,?,2µM*,APE1 dye cs=14.1µM*;APE1 FP=0.0%
CCOC(=O)C1CCCN(c2ccc(NC(=O)c3snc4c(=O)[nH]cnc34)cc2)C1 (configuration not stated),-3.3%,4.1%,11.8%,-17.9%,-3.3%,-2.2%,·,·,
Cc1nc2c(c(=O)n1Cc1ccccc1Cl)c1nc3ccccc3nc1n2Cc1ccco1,?,-4.2%,3.3%,-4.2%,2.1%,-6.3%,·,·,
O=[N+]([O-])c1cc2nc(O)c(O)nc2cc1[N+](=O)[O-],2.7%,-4.1%,·,0.1%,-0.4%,-4.6%,·,·,
O=C(O)c1cc(-c2ccc(/C=N/N3C(=O)C4C5C=CC(CC5)C4C3=O)o2)ccc1Cl (configuration not stated),-17.3%,·,-3.5%[46 µM],i,-2.8%,-4.5%,·,·,
COc1ccc(-c2cnnc(N/N=C/c3ccc(O)c(O)c3)n2)cc1,0.4%,2.3%,?,15.8µM*,-15.9%,20µM*,28.6%,-12.2%[24.4 µM],APE1 dye cs=?;APE1 FP=15.4%
O=C(COc1cccnc1[N+](=O)[O-])Nc1c(Cl)cccc1Cl,-2.6%,0.0%,·,·,·,9.4%,·,·,
O=S(=O)(Nc1cccc2ccccc12)c1ccccc1F,3.1%,2.3%,·,·,-4.1%,40.2%,·,·,
Cn1cnnc1SCC(=O)Nc1nc(-c2ccccc2)cs1,2.7%,35.5µM*,?,-4.1%,-22.2%,?,-0.8%,?,APE1 dye cs=-7.8%;APE1 FP=8.4%
C=CCN1C(=O)CSC1=Nc1ccc(C(=O)O)cc1,3.2%,·,·,·,1.3%,-8.2%,·,·,
C=NC(C(=O)NC1C(=O)N2C1SC(C)(C)C2C(=O)O)c1ccccc1 (configuration not stated),-6.3%,3.4%,·,i,5.2%,·,·,·,
CSCC[C@@H]1NC(=O)[C@@H](NC(=O)[C@H](CCCNC(=N)N)NC(=O)[C@H](CC(C)C)NC(=O)[C@H](CCSC)NC(=O)[C@H](CC(=O)O)NC(=O)[C@H](Cc2ccccc2)NC(=O)[C@@H](N)CC(=O)O)CSSC[C@@H](C(=O)N[C@@H](Cc2c[nH]c3ccccc23)C(=O)N[C@@H](CCC(N)=O)C(=O)N[C@@H](Cc2ccc(O)cc2)C(=O)O)NC(=O)[C@@H]2CCCN2C(=O)[C@H](CCCNC(=N)N)NC(=O)[C@H](Cc2ccccc2)NC(=O)[C@H](C(C)C)NC(=O)[C@H](CCCNC(=N)N)NC(=O)CNC(=O)[C@H](CC(C)C)NC1=O,-14.4%,10.8%,·,-12.3%,-2.2%,2.6%,·,·,
O=C(O)c1ccccc1-n1cccc1C(=O)O,-1.5%,?,2.6%[46 µM],-8.7%,-4.5%,?,0.0%,12.6µM*,APE1 dye cs=-5.2%;APE1 FP=?
CC(C)(C)OC(=O)NCc1nnc(C(C(=O)OCc2ccccc2)c2ccccc2)s1 (configuration not stated),·,-0.2%,·,·,·,·,·,·,
C=CCOC(=O)C1C(=O)CC(C)(O)C(C(=O)OCC=C)C1c1ccc(OCC)cc1 (configuration not stated),-8.4%,1.0%,-0.8%,-11.3%,-1.3%,-0.3%,·,·,
Cc1c(C(=O)O)sc2nc(/C=C/c3cccc(F)c3)[nH]c(=O)c12,5.0%,·,·,·,-6.6%,?,·,·,
O=C(O)c1cc(-c2ccc(/C=N/N3C(=O)C4C5C=CC(C6CC56)C4C3=O)o2)ccc1Cl (configuration not stated),-1.0%,?,·,-10.9%,-3.3%,?,·,?,
CCOC(=O)c1cc2c(=O)n3ccccc3nc2n(Cc2ccco2)c1=NC(=O)c1ccccc1OC,-5.2%,79.4µM*!,-0.2%[9.22 µM],-21.2%,-24.1%,?,·,-35.0%,
Cc1ccc(S(=O)(=O)N2CCN(c3nc(C#N)nc4ccccc34)CC2)cc1,·,-1.3%,·,·,·,·,·,·,
